Assay results published in PubChem BioAssay AID1159580 (chemical genetic matrix, 2015).
Screen size: about 5,500 compounds; about 2,000 (36%) were called active. Roughly 18% stayed inconclusive and do not appear here. No stated cut-off is given here; in the data, active means normalized growth mostly below about 0.91 (no sharp cut-off); inconclusive means no clear call, values can overlap the other calls; inactive means mostly above about 0.92. This is one part of the list.

Assay: chemical genetic growth profiling, strain panel (AID 1159580);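 further: tested at 20 µM; growth read once vehicle control cultures reached saturation at 30 °C; 1 = growth at the plate median or of vehicle wells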
Conditions: S. cerevisiae deletion strains, growth OD

Measured: normalized growth

CC(=O)O[C@@H]1CC2C(C)(C)[C@H](O)C[C@H](O)[C@]2(C)C2CC[C@@]3(C)C(=CC(=O)O[C@H]3c3ccoc3)[C@@]21C (stereo not given in full)
inactive: locus YAL021C, strain ccr4, stronger effect = lower value 0.977 | locus YAL026C, strain drs2, stronger effect = lower value 0.988 | locus YAL030W, strain snc1, stronger effect = lower value 1 | locus YBL061C, strain skt5, stronger effect = lower value 1 | locus YBR009C, strain hhf1, stronger effect = lower value 1.02 | locus YBR023C, strain chs3, stronger effect = lower value 0.991 | locus YBR171W, strain sec66, stronger effect = lower value 1.01 | locus YBR231C, strain swc5, stronger effect = lower value 1 | locus YBR279W, strain paf1, stronger effect = lower value 0.979 | locus YCL011C, strain gbp2, stronger effect = lower value 0.969 | locus YCL016C, strain dcc1, stronger effect = lower value 0.973 | locus YCL069W, strain vba3, stronger effect = lower value 0.99 | locus YCR088W, strain abp1, stronger effect = lower value 0.992 | locus YDL005C, strain med2, stronger effect = lower value 0.981 | locus YDL040C, strain nat1, stronger effect = lower value 0.99 | locus YDR001C, strain nth1, stronger effect = lower value 0.979 | locus YDR069C, strain doa4, stronger effect = lower value 0.983 | locus YDR137W, strain rgp1, stronger effect = lower value 0.981 | locus YDR159W, strain sac3, stronger effect = lower value 0.978 | locus YDR195W, strain ref2 0.989 | locus YDR297W, strain sur2, stronger effect = lower value 0.98 | locus YDR334W, strain swr1, stronger effect = lower value 0.977 | locus YDR335W, strain msn5, stronger effect = lower value 0.973 | locus YDR392W, strain spt3, stronger effect = lower value 0.914 | locus YEL003W, strain gim4, stronger effect = lower value 1.01 | locus YEL037C, strain rad23, stronger effect = lower value 0.99 | locus YEL061C, strain CIN8 (second series), stronger effect = lower value 0.995 | locus YER015W, strain faa2, stronger effect = lower value 0.976 | locus YER016W, strain bim1, stronger effect = lower value 1.01 | locus YER111C, strain swi4, stronger effect = lower value 0.978 | locus YER155C, strain BEM2 (second series), stronger effect = lower value 1.04 | locus YFR010W, strain ubp6, stronger effect = lower value 1.02 | locus YGL167C, strain pmr1, stronger effect = lower value 0.991 | locus YGL173C, strain kem1, stronger effect = lower value 1.05 | locus YGL227W, strain vid30, stronger effect = lower value 0.986 | locus YGL240W, strain doc1, stronger effect = lower value 1.03 | locus YGL253W, strain hxk2, stronger effect = lower value 0.941 | locus YHR013C, strain ard1, stronger effect = lower value 0.952 | locus YHR027C, strain rpn1, stronger effect = lower value 0.979 | locus YHR142W, strain chs7, stronger effect = lower value 0.945 | locus YJL092W, strain hpr5, stronger effect = lower value 0.985 | locus YJL095W, strain BCK1 (second series), stronger effect = lower value 0.991 | locus YJL115W, strain asf1, stronger effect = lower value 0.963 | locus YJL129C, strain trk1, stronger effect = lower value 0.994 | locus YJL154C, strain vps35, stronger effect = lower value 0.981 | locus YJL164C, strain tpk1, stronger effect = lower value 0.992 | locus YJL166W, strain qcr8, stronger effect = lower value 1.02 | locus YKL160W, strain elf1, stronger effect = lower value 0.981 | locus YKR026C, strain gcn3, stronger effect = lower value 0.989 | locus YKR091W, strain srl3, stronger effect = lower value 0.976 | locus YLL001W, strain dnm1, stronger effect = lower value 0.998 | locus YLL026W, stronger effect = lower value 0.996 | locus YLL041C, strain sdh2, stronger effect = lower value 0.984 | locus YLR027C, strain aat2, stronger effect = lower value 1.01 | locus YLR221C, strain rsa3, stronger effect = lower value 1.03 | locus YLR258W, strain gsy2, stronger effect = lower value 0.974 | locus YLR262C, strain YPT6 (second series), stronger effect = lower value 0.967 | locus YLR320W, strain mms22, stronger effect = lower value 1.02 | locus YLR342W, strain FKS1, stronger effect = lower value 0.991 | locus YLR357W, strain rsc2, stronger effect = lower value 0.984 | locus YLR370C, strain arc18, stronger effect = lower value 0.983 | locus YLR384C, strain iki3, stronger effect = lower value 0.978 | locus YML120C, strain ndi1, stronger effect = lower value 1.01 | locus YMR058W, strain fet3, stronger effect = lower value 1 | locus YMR125W, strain sto1, stronger effect = lower value 0.991 | locus YMR129W, stronger effect = lower value 0.972 | locus YMR205C, strain PFK2, stronger effect = lower value 1.04 | locus YMR231W, strain pep5, stronger effect = lower value 1 | locus YNL071W, strain lat1, stronger effect = lower value 1 | locus YNL209W, strain ssb2, stronger effect = lower value 0.968 | locus YNL248C, strain rpa49, stronger effect = lower value 0.967 | locus YNL322C, strain KRE1 (second series), stronger effect = lower value 1.01 | locus YNR049C, strain mso1, stronger effect = lower value 0.961 | locus YOR001W, strain rrp6, stronger effect = lower value 1.03 | locus YOR070C, strain gyp1, stronger effect = lower value 0.989 | locus YOR080W, strain dia2, stronger effect = lower value 0.986 | locus YOR083W, strain WHI5, stronger effect = lower value 0.954 | locus YOR106W, strain vam3, stronger effect = lower value 0.946 | locus YOR265W, strain rbl2, stronger effect = lower value 0.991 | locus YOR270C, strain vph1, stronger effect = lower value 0.926 | locus YOR290C, strain snf2, stronger effect = lower value 0.942 | locus YPL051W, strain arl3, stronger effect = lower value 0.994 | locus YPL078C, strain atp4, stronger effect = lower value 0.988 | locus YPL106C, strain sse1, stronger effect = lower value 0.975 | locus YPL240C, strain hsp82, stronger effect = lower value 0.994
